Data taken from the supplement of paper PMC7411054.
Counter-ions that a name gives are not always drawn.

Legend:
Details in all cases: treatment time: 24 h
A549-ACTB-RAB5A [1] = test: lowest phenotypically active concentration; higher = less potent
Outline: (§1)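 Live-cell features were measured per well and normalised to solvent control wells after fifteen gene-edited A549, HepG2 and WPMY1 reporter lines had been treated for 24 h at 0.3, 1, 3 or 9 µM in four wells each. A condition was deviating when ≥3 of 4 wells sat beyond the 95th percentile of control Euclidean distances. It was reproducible when the median replicate Pearson correlation exceeded the 95th percentile of non-replicates. Phenotypic activity demanded both.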

A549-CANX-COX4 [2] = test: as above
Outline: as §1

A549-GM130-SQSTM1 [3] = test: as above
Outline: as §1

A549-TP53BP1-CLTA [4] = test: as above
Outline: as §1

A549-TUBA1B-RELA [5] = test: as above
Outline: as §1

A549-ACTB-RAB5A [6] = test: phenotypically active (imaging signature differs from DMSO and reproducible) at any of 0.3-9 uM (binary (1 = active, 0 = inactive)); higher = active
Outline: as §1

A549-CANX-COX4 [7] = test: as above
Outline: as §1

A549-GM130-SQSTM1 [8] = test: as above
Outline: as §1

A549-TP53BP1-CLTA [9] = test: as above
Outline: as §1

A549-TUBA1B-RELA [10] = test: as above
Outline: as §1

HepG2-ACTB-RAB5A = test: as above
Outline: as §1

HepG2-CANX-COX4 = test: as above
Outline: as §1

HepG2-GM130-SQSTM1 = test: as above
Outline: as §1

HepG2-TP53BP1-CLTA = test: as above
Outline: as §1

HepG2-TUBA1B-RELA = test: as above
Outline: as §1

WPMY1-ACTB-RAB5A = test: as above
Outline: as §1

WPMY1-CANX-COX4 = test: as above
Outline: as §1

WPMY1-GM130-SQSTM1 = test: as above
Outline: as §1

WPMY1-TP53BP1-CLTA = test: as above
Outline: as §1

WPMY1-TUBA1B-RELA = test: as above
Outline: as §1

| SMILES | lowest phenotypically active concentration (A549-ACTB-RAB5A [1]) | lowest phenotypically active concentration (A549-CANX-COX4 [2]) | lowest phenotypically active concentration (A549-GM130-SQSTM1 [3]) | lowest phenotypically active concentration (A549-TP53BP1-CLTA [4]) | lowest phenotypically active concentration (A549-TUBA1B-RELA [5]) | phenotypically active (A549-ACTB-RAB5A [6]) | phenotypically active (A549-CANX-COX4 [7]) | phenotypically active (A549-GM130-SQSTM1 [8]) | phenotypically active (A549-TP53BP1-CLTA [9]) | phenotypically active (A549-TUBA1B-RELA [10]) | phenotypically active (HepG2-ACTB-RAB5A) | phenotypically active (HepG2-CANX-COX4) | phenotypically active (HepG2-GM130-SQSTM1) | phenotypically active (HepG2-TP53BP1-CLTA) | phenotypically active (HepG2-TUBA1B-RELA) | phenotypically active (WPMY1-ACTB-RAB5A) | phenotypically active (WPMY1-CANX-COX4) | phenotypically active (WPMY1-GM130-SQSTM1) | phenotypically active (WPMY1-TP53BP1-CLTA) | phenotypically active (WPMY1-TUBA1B-RELA) |
| --- | --- | --- | --- | --- | --- | --- | --- | --- | --- | --- | --- | --- | --- | --- | --- | --- | --- | --- | --- | --- |
| CCC(=O)OCC(=O)[C@@]1(OC(=O)CC)[C@@H](C)C[C@H]2[C@@H]3CCC4=CC(=O)C=C[C@]4(C)[C@@]3(Cl)[C@@H](O)C[C@@]21C [beclomethasone-dipropionate] | ≤ 0.3 µM | ≤ 0.3 µM | ≤ 0.3 µM | ≤ 0.3 µM | ≤ 0.3 µM | 1 (active) | 1 (active) | 1 (active) | 1 (active) | 1 (active) | 0 (inactive) | 0 (inactive) | 0 (inactive) | 0 (inactive) | 0 (inactive) | 0 (inactive) | 0 (inactive) | 0 (inactive) | 0 (inactive) | 0 (inactive) |
| O=C1NC(=O)C(c2ccccc2[N+](=O)[O-])=C1Nc1ccc(O)c(Cl)c1 | 9 µM | 9 µM | 9 µM | 9 µM | 9 µM | 1 (active) | 1 (active) | 1 (active) | 1 (active) | 1 (active) | 1 (active) | 1 (active) | 1 (active) | 1 (active) | 1 (active) | 1 (active) | 0 (inactive) | 0 (inactive) | 0 (inactive) | 0 (inactive) |
| c1ccc(CC2=NCCN2)cc1 [tolazoline] |  |  |  |  |  | 0 (inactive) | 0 (inactive) | 0 (inactive) | 0 (inactive) | 0 (inactive) | 0 (inactive) | 0 (inactive) | 0 (inactive) | 0 (inactive) | 0 (inactive) | 0 (inactive) | 0 (inactive) | 0 (inactive) | 0 (inactive) | 0 (inactive) |
| C[C@]12CCC(=O)C=C1CC[C@@H]1[C@@H]2[C@@H](O)C[C@@]2(C)[C@H]1CC[C@]2(O)C(=O)CO [hydrocortisone] | ≤ 0.3 µM | ≤ 0.3 µM | ≤ 0.3 µM | ≤ 0.3 µM | ≤ 0.3 µM | 1 (active) | 1 (active) | 1 (active) | 1 (active) | 1 (active) | 0 (inactive) | 0 (inactive) | 0 (inactive) | 0 (inactive) | 0 (inactive) | 0 (inactive) | 0 (inactive) | 0 (inactive) | 0 (inactive) | 0 (inactive) |
| FC(F)(F)c1ccc(/C=C/c2nc(COc3ccc(CCCCn4ccnn4)cc3)co2)cc1 | ≤ 0.3 µM | ≤ 0.3 µM | ≤ 0.3 µM | ≤ 0.3 µM | ≤ 0.3 µM | 1 (active) | 1 (active) | 1 (active) | 1 (active) | 1 (active) | 1 (active) | 1 (active) | 1 (active) | 1 (active) | 1 (active) | 0 (inactive) | 0 (inactive) | 0 (inactive) | 0 (inactive) | 0 (inactive) |
| Cc1occc(=O)c1O [3-hydroxy-2-methyl-4-pyrone] |  |  |  |  |  | 0 (inactive) | 0 (inactive) | 0 (inactive) | 0 (inactive) | 0 (inactive) | 0 (inactive) | 0 (inactive) | 0 (inactive) | 0 (inactive) | 0 (inactive) | 0 (inactive) | 0 (inactive) | 0 (inactive) | 0 (inactive) | 0 (inactive) |
| C/C=C(/C(=C/C)c1ccc(O)cc1)c1ccc(O)cc1 [dienestrol] |  |  |  |  |  | 0 (inactive) | 0 (inactive) | 0 (inactive) | 0 (inactive) | 0 (inactive) | 0 (inactive) | 0 (inactive) | 0 (inactive) | 0 (inactive) | 0 (inactive) | 0 (inactive) | 0 (inactive) | 0 (inactive) | 0 (inactive) | 0 (inactive) |
| COc1ccc2c(NC(=O)Nc3cccc(C(F)(F)F)n3)ccnc2c1 | ≤ 0.3 µM | 9 µM | 3 µM | 9 µM | 3 µM | 1 (active) | 1 (active) | 1 (active) | 1 (active) | 1 (active) | 1 (active) | 1 (active) | 1 (active) | 1 (active) | 1 (active) | 1 (active) | 1 (active) | 1 (active) | 1 (active) | 0 (inactive) |
| COc1cc(N2CCC(O)CC2)ccc1Nc1cc(Nc2ccccc2S(=O)(=O)C(C)C)c2cc[nH]c2n1 [Mps1-IN-1 dihydrochloride] | 9 µM | 9 µM | 9 µM | 9 µM | 9 µM | 1 (active) | 1 (active) | 1 (active) | 1 (active) | 1 (active) | 1 (active) | 1 (active) | 1 (active) | 1 (active) | 1 (active) | 1 (active) | 1 (active) | 1 (active) | 1 (active) | 0 (inactive) |
| O=c1ncn2nc(Sc3ccc(F)cc3F)ccc2c1-c1c(Cl)cccc1Cl | 9 µM |  |  |  |  | 1 (active) | 0 (inactive) | 0 (inactive) | 0 (inactive) | 0 (inactive) | 0 (inactive) | 0 (inactive) | 0 (inactive) | 0 (inactive) | 0 (inactive) | 0 (inactive) | 0 (inactive) | 0 (inactive) | 0 (inactive) | 0 (inactive) |
| CCCC(=O)O[C@]1(C(=O)COC(C)=O)CC[C@H]2[C@@H]3C[C@H](F)C4=CC(=O)C=C[C@]4(C)[C@@]3(F)[C@@H](O)C[C@@]21C [difluprednate] | ≤ 0.3 µM | ≤ 0.3 µM | ≤ 0.3 µM | ≤ 0.3 µM | ≤ 0.3 µM | 1 (active) | 1 (active) | 1 (active) | 1 (active) | 1 (active) | 0 (inactive) | 0 (inactive) | 0 (inactive) | 0 (inactive) | 0 (inactive) | 0 (inactive) | 0 (inactive) | 0 (inactive) | 0 (inactive) | 0 (inactive) |
